# Test results: the supplement of paper PMC6555819
# How the values were obtained:
# Assay in all cases: PBM binding z-score (relative to random genomic background probes); higher = stronger binding; sequences stand for … in GC…GCGATTGACAGCGTAGAATGAAGG
# [1] = test system: FXR:RXRa (NR concentration 270 nM, RXRa partner concentration 90 nM)
# Outline: (§1)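 Custom Agilent 4×180K protein-binding microarrays carried double-stranded probes, each with a 34-nt variable region. These regions held direct-repeat seeds, single-nucleotide variants, half-site ablations and random human genomic background sequences. Ligand-free nuclear receptor dimers were incubated on the arrays for 1 h, antibodies against each partner (one per run) detected binding, and scanned fluorescence was regression-normalized. Binding z-scores take the random background probes as reference.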
# [2] = test system: LXRa:RXRa (NR concentration 270 nM, RXRa partner concentration 90 nM)
# Outline: as §1
# [3] = test system: LXRa homodimer (NR concentration 270 nM)
# Outline: as §1
# [4] = test system: LXRb:RXRa (NR concentration 270 nM, RXRa partner concentration 90 nM)
# Outline: as §1
# [5] = test system: LXRb homodimer (NR concentration 270 nM)
# Outline: as §1
# [6] = test system: PPARa:RXRa (NR concentration 270 nM, RXRa partner concentration 90 nM)
# Outline: as §1
# [7] = test system: PPARg:RXRa (NR concentration 180 nM, RXRa partner concentration 90 nM)
# Outline: as §1
# [8] = test system: PPARg:RXRa 270nM:90nM, anti-RXR (NR concentration 270 nM, RXRa partner concentration 90 nM)
# Outline: as §1
# [9] = test system: PPARg:RXRa 30nM:10nM, anti-RXR (NR concentration 30 nM, RXRa partner concentration 10 nM)
# Outline: as §1
# [10] = test system: PPARg:RXRa 90nM:30nM, anti-RXR (NR concentration 90 nM, RXRa partner concentration 30 nM)
# Outline: as §1
Sequence,PBM binding z-score [1],PBM binding z-score [2],PBM binding z-score [3],PBM binding z-score [4],PBM binding z-score [5],PBM binding z-score [6],PBM binding z-score [7],PBM binding z-score [8],PBM binding z-score [9],PBM binding z-score [10]
TCTCGGAGGAGACGAAAGGTCAGAGCTCGACATC,2.04,2.95,1.15,2.59,-0.403,3.49,3.2,5.01,3.66,4.7
CCTAGCATGCCAATCTGGGTCACTCAAGGCTTGA,0.636,1.12,-0.371,0.998,-0.652,3.3,2.23,2.25,-0.035,1.26
CGAACTAGGGCAAGGACAGTGAATCTCCGCACGC,0.00807,-0.366,0.0437,-0.81,-0.814,1.76,2.96,3.03,0.479,1.87
CAGCCTAGGTCAAGGCCAGTATAGGAGGAACGTT,3.62,2.26,-0.0783,1.7,-0.501,3.45,2.15,2.23,0.352,1.18
ATCGAAAGGTCGAATGTGAGTATACCCACCCGAA,4.89,4.01,0.69,3.19,1.37,4.5,2.9,3.02,1.25,1.97
TCATATAGGTAGATGCTAGGTGAAAGTCCGATCT,0.567,0.862,0.165,0.357,-0.423,0.819,0.568,1.87,3.53,2.7
CGAACTAGGTCAAGGACAGTGAGTCTCCGCACGC,3.12,1.84,-0.202,0.891,-0.739,4.6,7.31,6.21,3.52,5.83
CCTACTGGCCCACGAAAGGTCATTGATTCAGTGA,3.58,4.35,5.66,4.39,0.684,4.2,0.749,2.36,0.593,1.47
TGTCAAAGTTCAAAGTTAACGTAAGTATCCACAC,6.94,6.38,5.46,4.6,2.99,5.59,8.27,7.38,5.04,7.29
GCAAGTTGGTCAGTAAAAGGTCACACACCGGTCG,3.28,4.29,4.58,4.17,0.833,4.62,3.08,4.43,2.58,3.92
GGAACGAGGGCAAAGTTGATACCATCTGTCGACG,1.54,1.06,0.172,1.17,-0.157,4.04,6.72,6.85,6.52,7.6
ATCTCTAGGTAACCAAGTTCATTGAATGCCGAAC,0.729,2.12,2.71,1.66,1.1,2.14,1.04,1.24,0.578,0.937
TATACAGGGTCAAAGGCCAGAGTACGAATGTCGA,7.35,6.25,2.5,4.96,1.86,6.57,8.48,7.61,5.77,7.93
CTCGAAAGGTCGTGCTCAGGTGAGTCTACCAAAC,4.93,3.85,0.251,3,0.082,4.65,2.04,3.85,0.42,2.48
TTACCAAGGTGAAACGTCGTTGATGCACGCCTTG,0.678,0.335,-0.246,0.141,-0.495,1.96,1.66,2.76,1.24,2.15
CCATACGGGTCACTCCAGGTTATAGCATCGGAGT,4.55,7.37,1.79,5.15,0.265,4.18,3.46,3.28,1.27,2.68
CGTCCAAGGTCATCAGGTCAGTGAAAGCGACGTG,7.31,5.49,1.85,4.14,0.684,5.83,6.35,6.07,2.32,4.84
ATAAGTAGGTTAAGGGTCATTCAGGTTGGTTCGC,4.91,4.67,3.52,4.65,2.15,6.55,12,9.92,10.7,11.2
TCTCGGAGGACACGAAAGATCAGAGCTCGACATC,-0.277,0.0528,-0.431,-0.144,-0.969,0.328,0.493,0.915,2.54,1.17
ACTTACGGGTCAACGAGGTTTTAGCACGCGTATA,6.78,4.29,0.188,3.9,0.561,5.92,5.23,4.84,1.94,3.95
CCTCGAAGGACAGAAGGTCAGAGCTGTCCGCTTT,1.13,1.56,0.132,1.28,-0.573,1.83,0.0228,0.429,-0.598,0.107
TGTCAAAGTTCAAAGGTACCGTAAGTATCCACAC,6.69,6.28,4.68,4.31,1.83,5.79,7.97,7.18,4.9,6.89
CCTTTTAGTTGACCATAAGGGCAACCGAAGCTCG,0.795,0.621,0.344,0.707,1.3,0.649,0.247,0.669,0.0181,0.427
TATACAGGGTCAAAGGCCACAGTACGAATGTCGA,7.15,6.26,2.88,5.26,2.68,6.52,9.43,8.36,7.28,8.74
